Data reported in PubChem BioAssay (NCI).
Values joined by “and” are separate entries in the source; they are usually repeats but may differ in a detail not shown here. Identical values can stand only once. This is part of a sample that, as a whole, favours compounds with a hit. Of some 83,000 tested, about 20% had one in any assay.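 Note: values are percent growth. 100 is the growth of untreated cells, values between 100 and 0 indicate rising inhibition; between -100 and 0 indicates cell death.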 Values without a mark were called inactive. Active and inactive are the calls of the source. The calls were made as follows: active = growth percent below 10; inactive = the rest.

What follows are compounds tested on ACHN renal (assay: NCI-60 one-dose screen, 48 h (100 = growth as untreated, 0 = no growth, -100 = all killed)). Settings: 10 µM unless noted.
In the case of `CN(C)CCCn1c2nc(=O)[nH]c(=O)c-2nc2cc(Cl)c(Cl)cc21`, the growth is reported as 87.8%. `C=C(CNCCc1ccc(O)cc1)[C@@H]1CC[C@]2(CO)CC[C@]3(C)[C@H](CC[C@@H]4[C@@]5(C)CCC(NCCc6ccc(O)cc6)C(C)(C)[C@@H]5CC[C@]43C)[C@@H]12` (some centres not stated) was tested, and the growth was -98.9% (active). `O=C1/C(=C/c2cn(-c3ccccc3)nc2-c2ccccc2)SC(=S)N1c1ccc(Cl)cc1` gave a growth of 81.9%. For `CCCNNC(=O)/C=C/c1ccc(CNCCc2c(C)[nH]c3ccccc23)cc1`, the growth was -15.4% [2.5 µM] (active). `C=CCNC(=O)Cc1c(-c2ccc(OC)cc2)oc2c(OC)c3c(c(OC)c12)OCO3` showed a growth of 104%. Work on `CC1=C2[C@@H](CC1)[C@]1(C)O[C@@](C(C)C)(C[C@H]1OC(=O)CO)[C@H]2OC(=O)C1CC1c1ccccc1` (some centres not stated) yielded a growth of 43.1%. `O=C([C@H]1C[C@H]1c1ccc(S(F)(F)(F)(F)F)cc1)N1CCN(c2cc(Cl)ccc2C(F)(F)F)CC1` showed a growth of 93.4%. `O=C(Cc1ccc(F)cc1)c1ccccc1` gave a growth of 110%. `COc1cc2cc(NCc3ccncc3)nc(C)c2cc1OC` gave a growth of 101%. Work on `COc1ccc(C(=O)/C=C/c2ccc(OCc3cccc(C(F)(F)F)c3)c(OC)c2)cc1OC` yielded a growth of 93.4%. `CN1Cn2c(ccc2C(F)(F)F)C(=O)CS1(=O)=O` gave a growth of 99.4%. In the case of `O=C1C=C(Nc2ccccc2)c2ncccc2C1=O`, the growth is reported as -98.3% (active). `C=C1C(=O)O[C@H]2[C@H]1CC/C(COC(=O)NCc1ccc(Cn3c(=O)sn(CCCI)c3=O)cc1)=C\CC[C@@]1(C)O[C@@H]21` showed a growth of 16.2%. `CCN(Cc1ccccc1)c1ccc(/C=C2\COc3ccccc3C2=O)cc1` showed a growth of 101%. `COc1ccc(C(=O)/C=C/c2ccc(OCc3ccc(Cl)cc3)cc2)cc1OC` showed a growth of 103%. `COc1ccc(Cn2cc(C(=O)Nc3cccnc3Nc3ccccc3)nn2)cc1` was tested, and the growth was 105%. For `CC(=O)/C=C/c1ccc(OCc2ccc(C(C)(C)C)cc2)cc1`, the growth was 82.6%. In the case of `NNCCc1ccccc1`, the growth is reported as 92% and 89.9%. For `CCN(CC)CC#CCOC(=O)[C@]1(C)CCC[C@]2(C)c3ccc(C(C)C)cc3CC[C@@H]12`, the growth was 92.1%. In the case of `COc1cc2c(cc1OCCCOC1=C=C=C(c3ccc4c(c3)c3cc(-c5ccc(OCCCOc6cc7c(cc6OC)C(=O)N6CCC[C@H]6C=N7)cc5)ccc3n4S(=O)(=O)c3ccc(C)cc3)C=C1)N=C[C@@H]1CCCN1C2=O`, the growth is reported as 7.74% (active). With `O=C(CCl)N(O)c1ccc(/C=C/c2ccccc2)cc1` the growth was 97.8% and 87.6%. `COc1cc(/C=C/C(=O)c2ccc(NC(=O)CSc3nnc(-c4cc(-c5ccccc5)nc5ccccc45)n3-c3ccccc3)cc2)cc(OC)c1OC` was tested, and the growth was 78.6%. In the case of `Nc1[nH]nc(Nc2ccccc2)c1-c1nc2ccccc2s1`, the growth is reported as 15.5%. `O=C(/C=C/c1cccc(Oc2ccc(Cl)cc2)c1)c1ccccc1` showed a growth of 99.3%. In the case of `C[C@]12CCc3c(ccc4cc(O)ccc34)[C@@H]1C[C@H](O)[C@@H]2O`, the growth is reported as 98%. For `CC(=O)/C=C/c1ccc(OCc2ccc(Cl)cc2)cc1`, the growth was 109%. `CC(=O)/C=C/c1ccc(N(CCO)Cc2ccc(C(C)(C)C)cc2)cc1` was tested, and the growth was 80.5%. `CC(=O)/C=C/c1ccc(N(C)Cc2ccc(C(C)(C)C)cc2)cc1` was tested, and the growth was 98.4%. Work on `Cn1cc(-c2csc(-c3cn(CCOC(N)=O)c4ccccc34)n2)c2cccnc21` yielded a growth of 97%. For `C=C(CN1CC=CCC1)[C@@H]1CC[C@]2(COC(C)=O)CC[C@]3(C)[C@H](CC[C@@H]4[C@@]5(C)CC[C@H](O)C(C)(C)[C@@H]5CC[C@]43C)[C@@H]12`, the growth was 99.8%. For `C/C=C(/C)C(=O)O[C@@H]1CC(C)(C)CC2C34OC(=O)[C@@]21CC[C@@]3(C)[C@]1(C)CCC2C(C)(C)C(=O)CC[C@]2(C)C1C[C@@H]4Cl` (some centres not stated), the growth was 102%. In the case of `CC1=CC=C(NC(=O)/C=C/c2ccccc2)CC1Nc1nccc(-c2cccnc2)n1` (configuration not stated), the growth is reported as 50.3%. With `COc1ccc(-c2[nH]c3ccccc3c2-c2ccc(OC)cc2)cc1` the growth was 65.3%. Work on `CC[C@]12CN3CCc4c([nH]c5ccccc45)[C@@](C(=O)OC)(c4cc5c(cc4OC)N(C)[C@H]4[C@@](O)(C(=O)OC)[C@H](OC(C)=O)[C@]6(CC)C=CCN7CC[C@]54[C@@H]76)CC(C3)[C@H]1O2` (some centres not stated) yielded a growth of 40.5%. `CCCCC1=C(Br)C(=O)c2nc(C)ccc2C1=O` showed a growth of 57.1%. In the case of `Nc1ncc(-c2ccc3ncnc(N4CCc5ccc(Cl)cc54)c3c2)cc1C(F)(F)F`, the growth is reported as 11%. For `COc1ccc(-c2nnc3n(C)c(=O)c4ccccc4n23)cc1O`, the growth was 47.5%.
